Reference: PubChem BioAssay AID2069 (Sanford-Burnham Center for Chemical Genomics, 2009)
About 210 (18%) of roughly 1,200 compounds were called active. Rule as the data show it: active = inhibition above about 30%; inactive = the rest. The list is a sample of the results.

test: fluorescence readout artefact check – biochemical, HTRF, uHTS, artefact control for SUMOylation inhibitor project, confirmation (AID 2069); settings: HTRF interference counterscreen, at 35 µM, hits give high values

Row | SMILES | inhibition
1 | Cc1cccc(NC(=O)CC2Nc3cccc4cccc(c34)NC2=O)c1 (configuration not stated) | -17.8% (inactive)
2 | COc1ccccc1NC(=O)Nc1ccnn1Cc1cccs1 | 63.1% (active)
3 | Cc1c(N2C(=O)c3ccc4c5c(ccc(c35)C2=O)CC4)c(=O)n(-c2ccccc2)n1C | 39.8% (active)
4 | Cc1nc2ccc(-c3nc4cc(N)ccc4o3)cc2[nH]1 | 54.3% (active)
5 | Cc1ccc(-c2cc(-c3ccccc3O)nc(N/N=C/c3cccnc3)n2)cc1 | 52.2% (active)
6 | N#CC1=C(SCC(=O)NC23CC4CC(CC(C4)C2)C3)NC(=O)C(C#N)C12CCCCC2 (configuration not stated) | 4.6% (inactive)
7 | Cc1ccc(N=C2NC(=O)/C(=C\c3ccco3)S2)cc1 | -0.45% (inactive)
8 | CN(C)c1cc(N/N=C/c2ccccc2C(F)(F)F)nc(N(C)C)n1 | -2.9% (inactive)
9 | CCOC(=O)N1CCN(C(=O)c2cccn3c(=O)c4cc(Br)ccc4nc23)CC1 | 49.9% (active)
10 | CN(C)/C=N/c1nc2nccc(-c3cccc(Cl)c3)n2n1 | 57.1% (active)
11 | O=[N+]([O-])c1ccc2[nH]c(O)c(N=NC(=S)Nc3cccnc3)c2c1 | -5.4% (inactive)
12 | CN(C)c1cccc2c(S(=O)(=O)N3CCCC3)cccc12 | 36.4% (active)
13 | O=C(c1csc(Nc2cccc3ccccc23)n1)N1CCCC1 | 23.1% (inactive)
14 | Cc1ccccc1N=Cc1cc2c(cc1[N+](=O)[O-])OCO2 | -2.65% (inactive)
15 | CCc1cc2c(=O)nc3n(c2s1)Cc1ccccc1/C3=C(/O)c1cccc([N+](=O)[O-])c1 | 17% (inactive)
16 | CCCCCCC#Cc1cncc(C(=O)NNC(=O)Nc2cc(Cl)cc(Cl)c2)c1 | -17% (inactive)
17 | Cc1ccc(-c2[nH]ncc2/C=N/n2c(C)nc3ccccc3c2=O)cc1 | -0.85% (inactive)
18 | O=C(N/N=C/c1ccc(F)cc1)c1cc(-c2ccco2)nc2ccccc12 | 13% (inactive)
19 | COc1cccc(/C=N\NC(=O)C2=NNC(=O)C2C)c1O (configuration not stated) | 24.4% (inactive)

Row | SMILES | inhibition
20 | COc1ccc(OC)c(S(=O)(=O)NCCc2cn3ccsc3n2)c1 | -8.15% (inactive)
21 | O=C(Cn1c2ccccc2c(=O)c2ccccc21)N/N=C/c1cc([N+](=O)[O-])ccc1N1CCCCCC1 | 10.9% (inactive)
22 | O=[N+]([O-])c1ccc(O)c(C=Nc2cccc3ncccc23)c1 | 4.3% (inactive)
23 | COCCNC(=O)c1c(N)n(CCC2=CCCCC2)c2nc3ccccc3nc12 | 25.1% (inactive)
24 | O=C(O)c1ccc(/C=N/NC(=O)c2ccc(CN3c4cccc5cccc(c45)S3(=O)=O)cc2)cc1 | 18.2% (inactive)
25 | COc1ccc(Cc2n[nH]c(=S)n2NC(=O)Nc2ccc(C)cc2)cc1 | 20.8% (inactive)
26 | O=C(Cc1ccccc1Cl)NC1(O)C(=O)c2ccccc2C1=O | -30.6% (inactive)
27 | CCCN(CC1CC1)c1nc(N)c2c(N)nc(OC)cc2c1C#N | 10.2% (inactive)
28 | Nc1ccc2nn(-c3ccccc3)nc2c1 | 66% (active)
29 | N#C/C(=C\c1ccc(O)c(O)c1)C(=O)Nc1cccc2ncccc12 | 8.1% (inactive)
30 | COc1ccc(C(c2c(C)[nH]n(-c3ccccc3)c2=O)c2c(C)[nH]n(-c3ccccc3)c2=O)cc1OC | 13.3% (inactive)
31 | COc1cc2c(C#N)c(N3CCCCC3)nc(N)c2c(N)n1 | 25.2% (inactive)
32 | O=C(O)c1cc(Cl)c(Cl)cc1C(=O)Nc1cccc2ncccc12 | 2.4% (inactive)
33 | COc1ccc(-n2c(NC(=O)c3ccco3)c(C#N)c3nc4ccccc4nc32)cc1 | 4.15% (inactive)
34 | O=C1NC(=O)c2cc(NC(=O)C3CCCCC3)ccc21 | 25.4% (inactive)
35 | N#Cc1c(N(CCO)CCO)nc(N)c2c(N)nc3c(c12)CC(=O)N3CC1CCCO1 (configuration not stated) | 41.8% (active)
36 | COc1ccccc1C1Nc2cccc3cccc(c23)N1 | -18.4% (inactive)
37 | COc1ccc(C)c2sc(NC(=O)c3cccc(N4C(=O)CCC4=O)c3)nc12 | 21% (inactive)
38 | C[n+]1cccc2c(Br)ccc([O-])c21 | -20.8% (inactive)

Row | SMILES | inhibition
39 | Oc1cccc(C=Nc2cccc3ccccc23)c1O | 8.55% (inactive)
40 | Cc1oc2c(c(C)cc3oc(=O)c(CC(=O)N[C@H](C(=O)O)C(C)C)c(C)c32)c1C | 56.9% (active)
41 | CC1CCN(CCCn2c(=S)[nH]c3ccc(N4CCOCC4)cc3c2=O)CC1 | 52.3% (active)
42 | CC1CCCN(c2nc3ccccc3nc2C(C#N)S(=O)(=O)c2ccccc2)C1 (configuration not stated) | 11.8% (inactive)
43 | CCOC(=O)c1sc(NC(=O)c2cccc(S(=O)(=O)N3CCc4ccccc43)c2)c(C#N)c1C | -22.4% (inactive)
44 | CC1=NN(c2ccccc2)C(=O)/C1=C/c1cccs1 | -3.6% (inactive)
45 | NNC(=O)c1oc2nc(-c3cccs3)cc(-c3ccco3)c2c1N | 12.8% (inactive)
46 | Cc1ccc(S(=O)(=O)C(C#N)c2nc3ccccc3nc2N2CCCC2)cc1C (configuration not stated) | -3.55% (inactive)
47 | COc1cccc(C(c2c(C)[nH]n(-c3ccccc3)c2=O)c2c(C)[nH]n(-c3ccccc3)c2=O)c1OC | -27.4% (inactive)
48 | COc1ccccc1/C=C/C=N/NC(=O)c1cc(-c2ccco2)[nH]n1 | 1.9% (inactive)
49 | COc1cc2c(C#N)c(N3CCN(c4ccccc4OC)CC3)nc(N)c2c(N)n1 | 16.6% (inactive)
50 | COc1ccccc1Oc1c(C)oc2c(CN3CCN(C)CC3)c(O)ccc2c1=O | 30.4% (active)
51 | COc1ccc(-c2csc(NC(=S)NC(=O)/C=C/c3ccco3)n2)cc1OC | 10.6% (inactive)
52 | CC(=O)NC1C(=O)N(CCN2CCOCC2)c2ccc(Br)cc21 (configuration not stated) | 32.2% (active)
53 | O=C(N/N=C/c1ccc([N+](=O)[O-])o1)c1cc(-c2ccc(-c3ccccc3)cc2)nc2ccccc12 | 4.6% (inactive)
54 | O=c1oc(-c2cccs2)nc2sc3c(c12)CCC3 | 40.5% (active)
55 | Cc1ccc(C)c(S(=O)(=O)c2c(N)n(/N=C/c3ccco3)c3nc4ccccc4nc23)c1 | -11.7% (inactive)
56 | Cc1ccc(S(=O)(=O)NNC(=S)Nc2c(Cl)cccc2Cl)cc1 | -4.65% (inactive)
57 | N#Cc1ccsc1NC(=O)CN1CCN(c2ccc(O)cc2)CC1 | 14.3% (inactive)
